Laboratory results reported in PubChem BioAssay (Tox21).
Where “and” joins values, the source holds several entries; their conditions need not be identical. Equal values may be shown once. Results filed as inconclusive are left out. Where a call stands in place of a potency, no number is given. Some structures have more than one record in an assay (separate samples or runs), and their calls can disagree. Calls of active or inactive are those of the source. Unless noted, calls follow the shape of the full dose curve.

Columns and labels:
[1] = Nuclear factor erythroid 2-related factor 2/antioxidant responsive element (Nrf2/ARE) small molecule agonists: qHTS cell viability counter screen in human keratinocytes (AID 1919968; active = well fitted cell-killing curve with a large enough effect in the repeat runs; also: nearly all actives have a fitted effect of over 55% in size; also: potency is read from the fitted curve at half-maximal effect)
Outline: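 After a 5 h attachment period, ARE-reporter keratinocytes were dosed with compounds in DMSO and then cultured 23 h at 37 C. Cell viability came from CellTiter-Fluor signal read after a further 1 h.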

[2] = Nuclear factor erythroid 2-related factor 2/antioxidant responsive element (Nrf2/ARE) small molecule agonists: luciferase reporter gene qHTS assay in human keratinocytes (AID 1919969); also: nearly all actives have a fitted effect of over 35% in size; also: potency is read from the fitted curve at half-maximal effect
[3] = biological target: Gonadotropin-releasing hormone receptor (Homo sapiens) (UniProt P30968); assay: Human gonadotropin-releasing hormone receptor (GnRHR) small molecule agonists, calcium flux assay in GnRHR-HEK293 cells (AID 1920063); also: nearly all actives have a fitted effect of over 35% in size
Outline: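 We seeded human GnRHR-expressing HEK293 cells for 18 hours, loaded them with calcium dye for an hour at 37 C, added test compounds, and recorded fluorescence intensity kinetically for three minutes.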

[4] = G protein-coupled receptor (GPCR) small molecule agonists, calcium flux assay: HEK293 wild type cell line counter screen (AID 1920065)
Outline: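 Calcium-sensitive dye, loaded 1 h at 37 C into cells cultured 18 h, reports compound-evoked calcium release as fluorescence (Ex/Em 480/540), measured over 3 min. Agonist mode; 15-point titrations, triplicate.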

[5] = p53 small molecule agonists, cell-based qHTS assay with human liver microsomes (AID 1963577)
Outline: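 p53RE-bla reporter cells were pre-incubated 5 h at 37 C, then treated with compounds plus human liver microsomes (0.5 mg/mL final) and NADPH (0.5 mg/mL final) for 16 h at 37 C. Beta-lactamase activity was read by LiveBLAzer fluorescence after 2 h at room temperature.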

[6] = p53 small molecule agonists, cell-based qHTS assay with rat liver microsomes (AID 1963578)
Outline: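 p53RE-bla cells were exposed to compounds together with rat liver microsomes (0.5 mg/mL final) and NADPH (0.5 mg/mL final) for 16 h at 37 C, then read by LiveBLAzer beta-lactamase fluorescence after 2 h at room temperature.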

[7] = p53 small molecule agonists, cell-based qHTS assay with human liver microsomes: qHTS cell viability counter screen (AID 1963579); also: nearly all actives have a fitted effect of over 45% in size
Outline: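 p53RE-bla cells (4,000/well) were pre-incubated 5 h at 37 C, then given compounds in DMSO plus human liver microsomes (0.5 mg/mL final) and NADPH (0.5 mg/mL final) for 16 h at 37 C. Viability was read by CellTiter-Glo luminescence.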

[8] = p53 small molecule agonists, cell-based qHTS assay with rat liver microsomes: qHTS cell viability counter screen (AID 1963580); also: nearly all actives have a fitted effect of over 45% in size; also: potency is read from the fitted curve at half-maximal effect
Outline: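 Intracellular ATP, by CellTiter-Glo luminescence, defines viability. HCT-116 p53RE-bla cells, 4,000 per well, were compound-treated in the presence of rat liver microsomes and NADPH for 16 h at 37 C.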

[9] = p53 small molecule agonists, cell-based qHTS assay: qHTS cell viability counter screen (AID 1963581); also: nearly all actives have a fitted effect of over 45% in size
Outline: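 Following 5 h attachment, HCT-116 p53RE-bla cells took up compound for 16 h at 37 C; the reporter was read with B/G FRET substrate (2 h RT), and viability then via CellTiter-Glo ATP luminescence.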

[10] = biological target: 5-hydroxytryptamine receptor 2A (Homo sapiens) (UniProt P28223); assay: 5-hydroxytryptamine receptor 2A (HTR2A) small molecule antagonists, cell-based qHTS assay (AID 1963586); also: nearly all actives have a fitted effect of over 45% in size; also: potency is read from the fitted curve at half-maximal effect
Outline: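 Antagonist-mode intracellular calcium assay: DOI (4 nM) added after 5 min compound pre-incubation at room temperature to dye-loaded HTR2A-CHO cells. Fluorescence followed for 3 min, sampled every second.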

[11] = biological target: 5-hydroxytryptamine receptor 2A (Homo sapiens) (UniProt P28223); assay: 5-hydroxytryptamine receptor 2A (HTR2A) small molecule agonists, cell-based qHTS assay (AID 1963587); also: nearly all actives have a fitted effect of over 30% in size; also: potency is read from the fitted curve at half-maximal effect
Outline: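 Kinetic calcium-flux fluorescence (2 min, 1 sec intervals) after compound addition in agonist mode. HTR2A-CHO cells were cultured 18 h, then dye-loaded 1 h at 37 C.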

[12] = biological target: Muscarinic acetylcholine receptor M1 (Homo sapiens) (UniProt P11229); assay: Cholinergic receptor muscarinic 1 (CHRM1) small molecule agonists, cell-based qHTS assay (AID 1963589); also: nearly all actives have a fitted effect of over 35% in size; also: potency is read from the fitted curve at half-maximal effect
Outline: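 Measures agonist-induced intracellular calcium rise. Stable human CHRM1 CHO line, 1 h dye load at 37 C, compounds from DMSO, kinetic fluorescence read.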

[13] = cAMP Responsive Elements (CRE) small molecule agonists, cell-based qHTS assay (AID 1963590)
Outline: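 A CRE-responsive beta-lactamase reporter in HEK 293T cells was used. Treatment ran 3 h at 37 C; detection used LiveBLAzer B/G FRET substrate for 2 h at room temperature.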

[14] = cAMP Responsive Elements (CRE) small molecule antagonists, cell-based qHTS assay (AID 1963591; active = well fitted inhibition curve with a large enough effect in the signal ratio in the repeat runs, not every such curve was filed as active; the % refers to the signal ratio)
Outline: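 HEK293T cells carrying a CRE-driven beta-lactamase reporter receive compound and NKH477 (0.25 uM final) for 3 h. Fluorescence from LiveBLAzer B/G FRET substrate is read after 2 h at room temperature.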

[15] = biological target: Beta-2 adrenergic receptor (Homo sapiens) (UniProt P07550); assay: Adrenergic beta2 receptor (ADRB2) small molecule antagonists, cell-based qHTS assay (AID 1963592); also: nearly all actives have a fitted effect of over 50% in size; also: potency is read from the fitted curve at half-maximal effect
Outline: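 Cells (CHO, stable ADRB2 overexpression) incubated 18-20hr at 37C; compounds added from DMSO; agonist mix (1nM isoproterenol, 100uM IBMX, 25uM Ro-20-1724) added; 0.5hr RT; d2-cAMP and anti-cAMP-cryptate added; 1hr RT; 665/615 nm read.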

[16] = biological target: D(2) dopamine receptor (Homo sapiens) (UniProt P14416); assay: Dopamine D2 receptor (DRD2) small molecule agonists, cell-based qHTS assay (AID 1963594); also: nearly all actives have a fitted effect of over 35% in size
Outline: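 cAMP accumulation in DRD2-HEK293 cells measured by HTRF after 1 h detection; compounds added 10 min before NKH477 (200nM […]) forskolin-analogue stimulation, 30 min at room temperature, with Ro20-1724 present at 0.1 mM final.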

[17] = biological target: D(2) dopamine receptor (Homo sapiens) (UniProt P14416); assay: Dopamine D2 receptor (DRD2) small molecule antagonists, cell-based qHTS assay (AID 1963595; active = well fitted inhibition curve with a large enough effect in the signal ratio in the repeat runs, with a control signal flat; the % refers to the signal ratio)
Outline: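 Human DRD2 antagonist qHTS measuring cAMP by HTRF. The cells are exposed to compound for 10 min, then to NKH477 (200 nM) and quinpirole (12 nM) for 30 min at RT, with Ro20-1724 (0.1 mM) present throughout.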

[18] = biological target: Muscarinic acetylcholine receptor M1 (Homo sapiens) (UniProt P11229); assay: Cholinergic receptor muscarinic 1 (CHRM1) small molecule antagonists, cell-based qHTS assay (AID 1963588); also: nearly all actives have a fitted effect of over 40% in size; also: potency is read from the fitted curve at half-maximal effect
Outline: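 CHRM1-CHO calcium-flux assay, antagonist mode. Cells were seeded 18 h, dye-loaded 1 h at 37 C and given compound for 5 min at RT, then acetylcholine was added at 50nM. FDSS fluorescence was read 3 min; 15 concentrations, three runs.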

[19] = p53 small molecule agonists, cell-based qHTS assay (AID 1963582; active = well fitted activation curve with a large enough effect in the signal ratio in the repeat runs, not every such curve was filed as active; the % refers to the signal ratio)
Outline: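 In this cell-based concentration-response screen, a p53 response element drives beta-lactamase; cells received DMSO-borne compounds after 5 h culture and were incubated a further 16 h before FRET substrate development.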

[20] = biological target: Beta-2 adrenergic receptor (Homo sapiens) (UniProt P07550); assay: Adrenergic beta2 receptor (ADRB2) small molecule agonists, cell-based qHTS assay (AID 1963593);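 also: CHO cells stably overexpressing human ADRB2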
Outline: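 CHO cells stably over-expressing ADRB2 were plated overnight at 37C, then dosed with compounds plus a stimulation mix containing 100uM IBMX and 25uM Ro-20-1724 for 0.5hr at room temperature. cAMP was measured by HTRF competition, 1hr.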

Chain of 5-hydroxytryptamine receptor 2A (Homo sapiens) (P28223 whole entry, looked up): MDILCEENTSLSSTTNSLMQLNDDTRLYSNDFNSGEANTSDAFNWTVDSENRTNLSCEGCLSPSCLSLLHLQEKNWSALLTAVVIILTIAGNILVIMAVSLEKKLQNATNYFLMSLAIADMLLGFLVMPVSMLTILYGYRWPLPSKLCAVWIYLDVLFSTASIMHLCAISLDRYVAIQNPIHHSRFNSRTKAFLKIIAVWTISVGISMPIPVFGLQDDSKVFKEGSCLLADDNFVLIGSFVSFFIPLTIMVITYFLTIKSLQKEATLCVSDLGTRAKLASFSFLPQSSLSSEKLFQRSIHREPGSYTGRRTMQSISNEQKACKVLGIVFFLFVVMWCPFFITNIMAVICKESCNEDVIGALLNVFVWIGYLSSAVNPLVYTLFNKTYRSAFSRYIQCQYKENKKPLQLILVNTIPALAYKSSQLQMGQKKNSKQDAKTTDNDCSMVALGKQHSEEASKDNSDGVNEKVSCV
Chain of Beta-2 adrenergic receptor (Homo sapiens) (P07550 whole entry, looked up): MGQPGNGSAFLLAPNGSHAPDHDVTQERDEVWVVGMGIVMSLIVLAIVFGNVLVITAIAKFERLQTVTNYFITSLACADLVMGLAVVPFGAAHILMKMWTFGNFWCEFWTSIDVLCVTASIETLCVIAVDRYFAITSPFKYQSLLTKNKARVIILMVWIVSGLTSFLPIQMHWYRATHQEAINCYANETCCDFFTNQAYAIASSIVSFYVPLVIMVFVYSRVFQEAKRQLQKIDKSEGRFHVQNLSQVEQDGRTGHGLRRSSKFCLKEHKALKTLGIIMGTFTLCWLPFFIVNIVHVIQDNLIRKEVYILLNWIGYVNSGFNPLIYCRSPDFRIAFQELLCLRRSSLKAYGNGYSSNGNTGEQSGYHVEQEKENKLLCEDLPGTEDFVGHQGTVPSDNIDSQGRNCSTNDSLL
Chain of Muscarinic acetylcholine receptor M1 (Homo sapiens) (P11229 whole entry, looked up): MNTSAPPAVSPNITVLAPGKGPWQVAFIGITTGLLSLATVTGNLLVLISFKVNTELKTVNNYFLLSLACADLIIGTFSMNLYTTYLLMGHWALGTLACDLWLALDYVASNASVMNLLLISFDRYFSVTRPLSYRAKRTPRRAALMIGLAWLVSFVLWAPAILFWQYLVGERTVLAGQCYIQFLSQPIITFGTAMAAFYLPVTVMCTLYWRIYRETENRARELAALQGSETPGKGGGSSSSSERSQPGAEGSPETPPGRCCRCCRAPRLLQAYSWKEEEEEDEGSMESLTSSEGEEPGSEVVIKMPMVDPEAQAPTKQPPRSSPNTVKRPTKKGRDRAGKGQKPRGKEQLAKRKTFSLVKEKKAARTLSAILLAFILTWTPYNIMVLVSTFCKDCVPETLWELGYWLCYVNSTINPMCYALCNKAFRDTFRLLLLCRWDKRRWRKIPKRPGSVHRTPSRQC
Chain of Gonadotropin-releasing hormone receptor (Homo sapiens) (P30968 whole entry, looked up): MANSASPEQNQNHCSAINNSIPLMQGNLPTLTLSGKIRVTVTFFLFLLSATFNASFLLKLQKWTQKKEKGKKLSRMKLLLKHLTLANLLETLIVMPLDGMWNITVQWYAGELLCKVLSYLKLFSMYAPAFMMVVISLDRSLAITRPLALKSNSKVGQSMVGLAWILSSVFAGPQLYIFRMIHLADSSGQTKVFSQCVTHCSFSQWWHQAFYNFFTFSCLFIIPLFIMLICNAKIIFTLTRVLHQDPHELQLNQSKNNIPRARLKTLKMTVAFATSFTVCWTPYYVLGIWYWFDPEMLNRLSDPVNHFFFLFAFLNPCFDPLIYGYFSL
Chain of D(2) dopamine receptor (Homo sapiens) (P14416 whole entry, looked up): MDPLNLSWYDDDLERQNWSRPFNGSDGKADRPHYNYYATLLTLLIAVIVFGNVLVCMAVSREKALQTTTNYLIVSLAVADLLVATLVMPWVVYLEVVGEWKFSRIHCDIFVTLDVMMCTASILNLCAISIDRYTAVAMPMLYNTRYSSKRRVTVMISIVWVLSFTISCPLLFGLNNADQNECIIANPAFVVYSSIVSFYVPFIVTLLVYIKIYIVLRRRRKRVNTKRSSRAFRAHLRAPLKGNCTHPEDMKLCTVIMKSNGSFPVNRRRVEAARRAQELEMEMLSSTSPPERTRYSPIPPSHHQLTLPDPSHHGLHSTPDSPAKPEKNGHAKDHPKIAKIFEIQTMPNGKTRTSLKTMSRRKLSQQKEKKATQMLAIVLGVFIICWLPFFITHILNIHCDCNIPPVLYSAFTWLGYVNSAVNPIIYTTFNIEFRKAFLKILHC

Row | Structure (SMILES) | Potency [1] | Potency [2] | Potency [3] | Potency [4] | Potency [5] | Potency [6] | Potency [7] | Potency [8] | Potency [9] | Potency [10] | Potency [11] | Potency [12] | Potency [13] | Potency [14] | Potency [15] | Potency [16] | Potency [17] | Potency [18] | Potency [19] | Potency [20]
1 | CCCCCCCC(=O)O | inactive | inactive | inactive | inactive | inactive | inactive | inactive | inactive | inactive | inactive | inactive | inactive | inactive | inactive | inactive | inactive | inactive |  |  | 
2 | CCCCCC(N)=O | inactive | inactive | inactive | inactive | inactive | inactive | inactive | inactive | inactive |  | inactive | inactive | inactive | inactive | inactive | inactive | inactive | inactive |  | 
3 | CCCCCCCCCCCCCC[N+](C)(C)C | 52.7 µM (active) and 38.5 µM (active) and 2.37 µM (active) | inactive |  | inactive | inactive | inactive | inactive | inactive | inactive |  | 48.9 µM (active) | 10.7 µM (active) |  |  |  | inactive | inactive | 941 nM (active) and 818 nM (active) | inactive | 
4 | Cc1cccc(O)c1 | inactive | inactive |  | inactive | inactive | inactive | inactive | inactive | inactive | inactive | inactive | inactive | inactive | inactive | inactive | inactive | inactive |  | inactive | 
5 | Cc1cc(Cc2ccc(N)c(C)c2)ccc1N | inactive | inactive |  | inactive | inactive | inactive | inactive | inactive | inactive |  | inactive | inactive | inactive | inactive | inactive | inactive | inactive | inactive | inactive | 
6 | NCCCCCCN | inactive | inactive |  | inactive | inactive | inactive | inactive |  | inactive | inactive | inactive | inactive | inactive | inactive | inactive | inactive | inactive | inactive and 16.8 µM (active) |  | inactive
7 | CCNC(=S)NCC | inactive | inactive |  | inactive | inactive | inactive | inactive | inactive | inactive | inactive | inactive | inactive |  | inactive | inactive | inactive | inactive | inactive | inactive | 
8 | OCCOCCN1CCN(C(c2ccccc2)c2ccc(Cl)cc2)CC1 (stereo not given) | inactive | inactive |  | inactive | inactive | inactive | inactive | inactive | inactive | 1.47 µM (active) and 1.63 µM (active) | inactive |  | inactive | inactive | inactive and 26.6 µM (active) | inactive | inactive | 7.38 µM (active) | inactive | 
9 | COC(=O)c1ccccc1O | inactive | 68.7 µM (active) and inactive |  | inactive | inactive | inactive | inactive | inactive | inactive |  |  |  | inactive | inactive | inactive | inactive | inactive |  | inactive | inactive
10 | C[Si](C)(C)N[Si](C)(C)C | inactive | inactive |  | inactive | inactive | inactive | inactive | inactive | inactive | inactive | inactive | inactive |  | inactive | inactive | inactive | inactive | inactive |  | inactive
11 | Cc1cc(Cc2cc(C)cc(C(C)(C)C)c2O)c(O)c(C(C)(C)C)c1 | 13.8 µM (active) and 13.7 µM (active) | inactive |  | inactive | inactive | inactive |  | inactive and 36.3 µM (active) | inactive | inactive | inactive | inactive |  |  | 34.6 µM (active) and inactive | inactive |  | inactive |  | 
12 | CCCCC/C(C=O)=C\c1ccccc1 | inactive | inactive |  | inactive | inactive | inactive | inactive | inactive | inactive | inactive | inactive | inactive | inactive | inactive | inactive | inactive | inactive |  | inactive | inactive
13 | CCCCCCCC/C=C\CCCCCCCC(=O)O | inactive | inactive |  | inactive | inactive | inactive | inactive | inactive | inactive | inactive | inactive | inactive | inactive | inactive | inactive | inactive |  | inactive |  | inactive
14 | NCCNc1cccc2ccccc12 | 54.4 µM (active) and inactive | inactive |  | inactive | inactive | inactive | inactive | inactive | inactive | 2.9 nM (active) | 389 nM (active) and 1.2 nM (active) and 19 nM (active) | inactive | inactive | inactive |  | inactive | inactive | inactive | inactive | 
